SKKanGAS inh: inhibitors of SKKanGAS S. pyogenes growth in kanamycin (SK-promoter or general growth effect); BacTiter-Glo, 6 h; 300,000 tested, 1.3% active; inhibition, % at 7.5 µM; AID 1662;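 active means mean replicate score, as percent of positive control median, at least 50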;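 further: strain carries kanamycin resistance gene driven by streptokinase promoter and grows in 40 µg/ml kanamycin; loss of luminescence reflects streptokinase promoter inhibition or plain growth inhibition; 0% = median of DMSO wells and 100% = positive control at its reference dose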
tim10-1 inh: tim10-1 yeast growth inhibition; 330,000 tested, 2.2% active; S. cerevisiae tim10-1 ts strain growth, BacTiter-Glo, 24 h; inhibition, % at 20 µM;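 active means inhibition of at least 40%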;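 further: mutant grown at 25 °C; 0% = DMSO wells with yeast and 100% = wells holding no yeast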
tim23-1 inh: inhibits growth of tim23-1 mutant yeast; inhibition, % at 20 µM; S. cerevisiae tim23-1 growth, BacTiter-Glo luminescence, 24 h; 330,000 tested, 1.3% active;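 active means growth inhibition of the mutant yeast at or above 50%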;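 further: temperature-sensitive mutant grown at 25 °C; plate controls were DMSO-treated mutant yeast for no effect and medium wells lacking yeast for full effect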
TIM10 inh: growth inhibitors of TIM10 yeast strain; S. cerevisiae TIM10 strain growth, BacTiter-Glo luminescence, 24 h; inhibition, % at 10 µM; 330,000 tested, 1.4% active;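 active means inhibition of 40% or more at the single tested concentration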;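 further: wild-type TIM10 isogenic control strain grown at permissive 25 °C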
NALP3 yeast inh: inhibitors of NALP3 inflammasome in yeast; Yeast reconstituted NLRP3/ASC/caspase-1, beta-gal luminescence, 24 h; inhibition, % at 10 µM; 330,000 tested, 0.39% active;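 active means inhibition of 50% or more; inactive means inhibition below 50%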;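 further: plate controls were induced DMSO wells for no effect and uninduced yeast grown without galactose for full effect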
NALP1 yeast inh: NALP1 inhibition. 280,000 tested, 0.61% active. S. cerevisiae NALP1/ASC/caspase-1 growth, X-gal OD620, 72 h. inhibition, % at 10 µM. AID 2071; in the data active means inhibition mostly above about 24%, no sharp cut-off; inactive means mostly below about 32%
tim10-1 confirm: tim10-1 yeast growth inhibition, confirmed | inhibition, % at 20 µM | S. cerevisiae tim10-1 ts strain growth, BacTiter-Glo, 24 h | AID 463213 | 7,400 tested, 56% active | shares compounds with tim10-1 inh;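 active means inhibition of yeast growth at or above a set limit in either of two repeat tests at 20 µM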;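 further: tim10-1 mutant grown at permissive 25 °C to find synthetic lethal compounds; 0% = DMSO yeast wells and 100% = medium wells without yeast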
TIM10 conf: confirmation of TIM10 yeast growth inhibitors | S. cerevisiae tim10 strain growth, BacTiter-Glo luminescence, 24 h | shares compounds with TIM10 inh | 4,600 tested, 63% active | inhibition, % at 10 µM;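 active means inhibition of yeast growth at or above a set limit in either of two replicates at 10 µM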;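 further: this counterscreen used the strain with wild-type TIM10; 0% = yeast with DMSO and 100% = medium wells lacking yeast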
tim23-1 conf: confirmation of tim23-1 mutant yeast growth inhibitors. shares compounds with tim23-1 inh. S. cerevisiae tim23-1 growth, BacTiter-Glo luminescence, 24 h. inhibition, % at 20 µM. 4,400 tested, 83% active. AID 463218;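 active means inhibition above about 39% in either of two replicate wells at 20 µM, limit read from the data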;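 further: temperature-sensitive tim23-1 mutant grown at 25 °C; 0% = DMSO wells with yeast and 100% = medium wells without yeast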
* = called active by the depositor; i = inactive; . = no result shown. The list is not random: actives were taken first. Their share in the collection is about 4.9%.

SMILES | SKKanGAS inh | tim10-1 inh | tim23-1 inh | TIM10 inh | NALP3 yeast inh | NALP1 yeast inh | tim10-1 confirm | TIM10 conf | tim23-1 conf
COc1cc(/C=C/C(=O)c2ccc([N+](=O)[O-])o2)ccc1O | 72* | 96* | 96* | 97* | 49 | . | 97* | 99* | 99*
CCOC(=O)c1sc(NC(=O)CCN2CCCCCC2)c(C(=O)OCC)c1C | 4 | 61* | 10 | 44* | -5 | -15 | 51* | 43* | .
C=C(C)CSc1nnc2n(C)c(=O)c3c4c(sc3n12)CCC4 | 11 | 46* | 53* | 26 | 13 | 8 | 28 | . | 54*
COc1ccc(CCNC(=O)C2CCN(S(=O)(=O)c3ccc(C)cc3)CC2)cc1 | -4 | 7 | 15 | -4 | 14 | 0 | . | . | .
Cc1cccc(Nc2nc(-c3ccc(O)cc3O)cs2)n1 | -2 | 43* | 87* | 33 | 23 | 12 | 38* | . | 72*
O=[N+]([O-])c1cccc(C2NCC(c3ccccc3Cl)c3c2[nH]c2ccccc32)c1 (stereo not given) | 21 | 59* | 58* | 63* | 3 | -3 | 52* | 58* | 76*
O=C1/C(=C/c2ccc([N+](=O)[O-])cc2)C=C(c2ccccc2)N1c1ccccc1 | -12 | 30 | 21 | 10 | 9 | 20 | . | . | .
CCOc1ccc(C(=O)N2CCN(c3cccc(Cl)c3)CC2)cc1 | 15 | 14 | 35 | 4 | 8 | -6 | . | . | .
CCN1CCN(c2cc(C(C)C)nc3c(-c4ccccc4)c(C)nn23)CC1 | 3 | 8 | -1 | 28 | 25 | i | . | . | .
Cc1ccc(S(=O)(=O)CNC(=S)c2ccc3ccccc3c2)cc1 | 62* | 43* | 53* | 34 | 14 | -1 | 20 | . | 50*
COc1ccccc1Nc1nc(NCCCN(C)C)nc(N)c1[N+](=O)[O-] | 1 | 12 | 11 | -2 | 0 | 17 | . | . | .
N/C(=N\OC(=O)Nc1ccccc1)c1cccc(C(F)(F)F)c1 | -5 | 54* | 64* | 14 | 7 | 3 | 41* | . | 49*
CCCn1c(NC(=O)c2ccc(C)cc2)nc2ccccc21 | 44 | -25 | -2 | -14 | 33 | -6 | . | . | .
Cn1c(CC(=O)NNC(=O)c2ccc(Cl)nc2)nc2ccccc21 | . | 9 | 11 | -4 | 7 | . | . | . | .
CC(C)N=c1scc(-c2ccco2)n1/N=C/c1ccc(O)c(O)c1 | . | 47* | 54* | 34 | 37 | 5 | 19 | . | 60*
COc1ccc(CNC(=O)Cn2ncn3cccc3c2=O)cc1 | 3 | 8 | -2 | -3 | -13 | 3 | . | . | .
O=C(Nc1ccc(Br)c(C(F)(F)F)c1)c1ccccc1 | 21 | 58* | 73* | 68* | -1 | 42 | 50* | 3 | 78*
N/C(=N\OC(=O)/C=C/c1ccccc1)c1ccccc1 | -1 | 43* | 77* | 45* | 3 | -3 | 53* | 63* | 73*
COc1cc(C2C=C(C34CC5CC(CC(C5)C3)C4)NC(=S)N2)cc(OC)c1OC (stereo not given) | 14 | 26 | 4 | 22 | 14 | -13 | . | . | .
NC(=O)SCC(=O)Nc1ccc(Cl)c(Cl)c1 | . | 71* | 80* | -27 | 23 | 3 | 31* | . | 76*
CCc1c(C)nc(Nc2nc(C)c3cc(OC)ccc3n2)[nH]c1=O | -2 | 42* | 53* | 46* | 11 | -23 | 31* | -9 | 52*
CN(C)/C=C(\C#N)c1nc2ccccc2[nH]1 | 15 | -17 | 13 | 8 | 13 | 0 | . | . | .
O=C(O/N=C1/CCCc2occc21)c1ccccc1 | -3 | 34 | 41 | 3 | 3 | 5 | . | . | .
CCN1CCN(CCCNC(=O)c2ccc(/C=C3/Oc4ccccc4N(Cc4cccc(C)c4)C3=O)cc2)CC1 | 12 | 49* | 57* | -2 | 12 | 23 | 7 | . | 48*
O=C(c1ccc([N+](=O)[O-])o1)N1CCc2ccccc21 | 23 | 65* | 77* | 67* | 24 | -11 | 77* | 79* | 86*

Source: PubChem BioAssay
